Data on 40 compounds can be found in PubChem BioAssay (Tox21).

Records with an inconclusive call do not appear. Values without a mark were called inactive. The source made the active and inactive calls. The call rests on the fitted dose curve; in most records, active means well fitted activation curve with a large enough effect in the signal ratio in the repeat runs (not every such curve was filed as active); inconclusive means weak or mixed curves, or effect the other way; inactive means no such curve, though single readings can be large or run the other way; the % refers to the signal ratio. Positions of bridges follow the written chain, without caps; N, C: chain ends. Non-standard residues stand in square brackets, D forms with d. Residues, ends and D or L forms follow the SMILES beside them. *: point of attachment. X2 = CC[C@H](C)CCCCC(=O)*; Orn = NCCC[C@H](N)C(=O)O; Dab = NCC[C@H](N)C(=O)O; Mpa = O=C(O)CCS
On the % scale 0 is the no-effect control and ±100 the full control effect; potency means the concentration at half of the fitted maximal effect.

Chain of Peroxisome proliferator-activated receptor gamma (Homo sapiens) (P37231 whole entry, looked up): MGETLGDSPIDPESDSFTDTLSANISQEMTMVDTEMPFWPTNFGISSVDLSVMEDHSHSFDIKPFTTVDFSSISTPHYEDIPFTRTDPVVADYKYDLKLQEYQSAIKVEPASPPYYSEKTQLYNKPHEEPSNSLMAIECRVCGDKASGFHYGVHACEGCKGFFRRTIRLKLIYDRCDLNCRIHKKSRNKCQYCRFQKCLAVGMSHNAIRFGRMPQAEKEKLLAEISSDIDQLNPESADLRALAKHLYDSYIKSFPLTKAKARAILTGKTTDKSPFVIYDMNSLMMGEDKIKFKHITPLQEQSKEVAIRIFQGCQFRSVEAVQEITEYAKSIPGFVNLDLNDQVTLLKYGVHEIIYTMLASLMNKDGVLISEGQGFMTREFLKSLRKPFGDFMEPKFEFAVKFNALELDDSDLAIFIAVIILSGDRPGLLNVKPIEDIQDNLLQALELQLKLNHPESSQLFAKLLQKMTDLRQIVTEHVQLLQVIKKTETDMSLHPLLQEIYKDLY

The experiment has as its target Peroxisome proliferator-activated receptor gamma (Homo sapiens) (UniProt P37231). Description: qHTS assay to identify small molecule agonists of the peroxisome proliferator-activated receptor gamma (PPARg) signaling pathway (AID 743094). Particulars: HEK293H PPARg-UAS-bla, beta-lactamase FRET ratio, 17 h; series mostly up to 57 µM; activation: at the top concentration. From the text: U.S. Tox21 Program National Center for Advancing Translational Sciences [NCATS] NIH Chemical Genomics Center [NCGC] U.S. Environmental Protection Agency [EPA] National Institutes of Environmental Health Sciences [NIEHS] National Toxicology Program [NTP] U.S. Food and Drug Administration [FDA] Tox21 Assay Overview: The peroxisome proliferator-activated receptors (PPARs) are lipid-activated transcription factors of the nuclear receptor superfamily with three distinct subtypes namely PPAR alpha, PPAR delta (also called PPAR beta) and PPAR gamma (PPARg). All these subtypes heterodimerize with Retinoid X receptor (RXR) and these heterodimers regulate transcription of various genes. PPAR-gamma receptor (glitazone receptor) is involved in the regulation of glucose and lipid metabolism. To identify the compounds that activate PPAR-gamma signaling, GeneBLAzer PPAR gamma UAS-bla HEK293H cell line (Invitrogen, Carlsbad, CA, USA) containing a beta-lactamase reporter gene under control of the control of an upstream activator sequence (UAS) stably integrated into HEK293H cells was used to screen Tox21 compound library.
Tox21 Assay Protocol Summary: PPARg-bla cells were dispensed at 3000 cells/6uL/well in 1536-well black wall/clear bottom plates using a Multidrop Combi (Thermo Fisher Scientific, Waltham, MA) dispenser. After the assay plates were incubated at 37C and 5% CO2 for 5 h, 23 nL of compounds dissolved in DMSO, positive controls or DMSO only was transferred to the assay plate by a Pintool station (Kalypsys, San Diego, CA). The assay plates were incubated at 37C for 17 h. After 1 uL of LiveBLAzerTM B/G FRET substrate was added using a Bioraptr Flying Reagent Dispenser (FRD) workstation (Beckman Coulter, Indianapolis, IN, USA), the plates were incubated at room temperature for 1 h, and fluorescence intensity was measured by an Envision plate reader (PerkinElmer, Shelton, CT).
Background: Quantitative high-throughput screening tests each substance at several concentrations.
For `CCCCCCCCCCCCCCCC(=O)OC[C@@H](O)[C@H]1OC[C@H](O)[C@H]1O`, the “activation” value was -2.54%.
On the same count and under the same terms, in the case of `CCOc1ccc(C[C@H]2NC(=O)CCSSC[C@@H](C(=O)N3CCC[C@H]3C(=O)N[C@@H](CCCN)C(=O)NCC(N)=O)NC(=O)[C@H](CC(N)=O)NC(=O)[C@H]([C@@H](C)O)NC(=O)[C@H]([C@@H](C)CC)NC2=O)cc1` ([Mpa][dY](Et)ITNCP[Orn]G-NH2; disulfide 1-6) it was 0.149%; in that of `CC(C)Cc1ccc([C@@H](C)C(=O)NS(C)(=O)=O)cc1`, 4.02%; in that of `O=C(O)c1cc(O)c2c(c1)[O][Bi][O]2`, -2.6%.
Turning to `C=C1c2c(Cl)ccc(O)c2C(O)=C2C(=O)[C@]3(O)C(O)=C(C(N)=O)C(=O)[C@@H](N(C)C)[C@@H]3[C@@H](O)[C@H]12`, the “activation” value is -1.36% [at 26.2 µM].
Same read-out and setting: then `CC1(O)CCC(C(C)(C)O)CC1` (stereo not given), with 0.847%; and `C[N+]1(C)[C@@H]2CC(OC(=O)C(O)(c3cccs3)c3cccs3)C[C@H]1[C@@H]1O[C@@H]12` (stereo not given in full), with 0.457%.
On the same count and under the same terms, in the case of `OCC(O)COc1ccc(Cl)cc1` (stereo not given) it was 2.83%; in that of `O=C(O)[C@H]1/C(=C/CO)O[C@@H]2CC(=O)N21`, -7.4%.
Regarding `N[C@@H](C(=O)N[C@@H]1C(=O)N2C(C(=O)O)=C(CSc3cn[nH]n3)CS[C@H]12)c1ccc(O)cc1`, the “activation” value was -7.03%.
Same read-out and setting: then `C/C1=C2N=C(/C=C3N=C(/C(C)=C4\[N-]C(C(CC(N)=O)C4(C)CCC(=O)NCC(C)OP(=O)([O-])OC4C(CO)OC(n5cnc6cc(C)c(C)cc65)C4O)C4(C)N=C1C(CCC(N)=O)C4(C)CC(N)=O)C(CCC(N)=O)C\3(C)C)C(CCC(N)=O)C/2(C)CC(N)=O.[CH3-].[Co+3]` (stereo not given), with -3.4%; and `Nc1ncnc2c1ncn2CCOCP(=O)(O)O`, with -0.582%; and `C[C@H]1C[C@H]2[C@@H]3CCC4=CC(=O)C=C[C@]4(C)[C@@]3(F)[C@@H](O)C[C@]2(C)[C@@]1(O)C(=O)CCl`, with -12.9%.
For `CC(CN1c2ccccc2Sc2ccc(S(=O)(=O)N(C)C)cc21)N(C)C` (stereo not given), the “activation” value is -5.49%.
Regarding `Nc1ncnc2c1ncn2[C@@H]1O[C@H](COP(=O)(O)OP(=O)(O)OP(=O)(O)O)[C@@H](O)[C@H]1O`, the “activation” value was 6.41%.
`O=C1NCCN1c1ncc([N+](=O)[O-])s1`: the “activation” value was -3.52% [at 26.2 µM].
Turning to `O=C(O)CCC/C=C\C[C@@H]1[C@@H](/C=C/[C@@H](O)COc2cccc(Cl)c2)[C@H](O)C[C@@H]1O`, the “activation” value is 1.37%.
Same read-out and setting: then `CCOC(=O)[C@H](CS)NCCN[C@@H](CS)C(=O)OCC`, with 4.37%; and `CC(=O)[C@@]1(O)CC[C@H]2[C@@H]3C=C(Cl)C4=CC(=O)[C@@H]5C[C@@H]5[C@]4(C)[C@H]3CC[C@@]21C`, with -1.15%; and `O=C1O[C@H]2[C@H](O)[C@@H]1OC(O)[C@H]2O` (stereo not given in full), with 1.46%.
Same read-out and setting: in the case of `CC[C@H](CC[C@@H](C)[C@H]1CC[C@H]2[C@@H]3CC=C4C[C@@H](O)CC[C@]4(C)[C@H]3CC[C@]12C)C(C)C` it was -0.187%.
Consider `Cn1c(O)c(N=NC(N)=S)c2ccccc21`, for which the Potency is 21.3 µM (active).
With `CCCCCCCCCCCC(=O)N(CCO)CCO`, the “activation” value is -9.22%.
In the case of `NS(=O)(=O)c1cc2c(cc1Cl)NC(Cc1ccccc1)NS2(=O)=O` (stereo not given), the “activation” value was 0.545%.
Consider `O=C(O)C1=C(CSc2nnnn2CS(=O)(=O)O)CS[C@@H]2[C@H](NC(=O)[C@H](O)c3ccccc3)C(=O)N12`, for which the “activation” value is 1.62%.
Same read-out and setting: then `C=CC1=C(C)C2=CC3=NC(=C(CC(=O)[O-])C4=NC(=C(C)C4=C([O-])[O-])C=c4[n-]c(c(C)c4CC)=CC1=N2)C(CCC(=O)[O-])C3C.[Cu+2].[Na+].[Na+].[Na+]` (stereo not given), with -2.54%.
On to `CCN(CC)c1ccc(N=Nc2ccc(S(=O)(=O)N(C)C)cc2)c(S(=O)(=O)NCC[n+]2ccccc2)c1`, for which the “activation” value is 4.36%.
In the case of `C/C=C(/CC[C@@H](C)[C@H]1CC[C@H]2C3=CC[C@H]4[C@H](C)[C@@H](O)CC[C@]4(C)[C@H]3CC[C@]12C)C(C)C`, the “activation” value was -3.6%.
The same measure, in the same setting: in the case of `COc1cc(C[C@@H]2NCCc3cc(O)c(O)cc32)cc(OC)c1OC` it was -2.44%; in that of `c1ccc2cc(C3=NCCN3)ccc2c1`, -1.38%; in that of `CN1CCN(CCCN2c3ccccc3Sc3ccccc32)CC1`, -9.54%.
Same read-out and setting: in the case of `CC(=O)O[C@H]1C[C@@H]2CC[C@@H]3[C@H](CC[C@@]4(C)[C@H]3C[C@H](N3CC[N+](C)(C)CC3)[C@@H]4OC(C)=O)[C@@]2(C)C[C@@H]1N1CC[N+](C)(C)CC1` it was -1.57%.
Take `CCCCCCCCCCCC(=O)OC[C@@H](O)C1OC[C@H](O)[C@H]1O` (stereo not given in full): the “activation” value was 1.11%.
The same measure, in the same setting: then `Cc1onc(-c2ccccc2)c1C(=O)N[C@@H]1C(=O)N2[C@@H]1SC(C)(C)[C@@H]2C(=O)O`, with 1.54%.
For `COc1ccc(C[C@@H](C)NC[C@H](O)c2ccc(O)c(NC=O)c2)cc1`, the “activation” value was 4.09%.
On the same count and under the same terms, in the case of `CC(C)N=c1cc2n(-c3ccc(Cl)cc3)c3ccccc3nc-2cc1Nc1ccc(Cl)cc1` it was -2.88% [at 26.2 µM]; in that of `CN[C@@H]1[C@@H](O)[C@@H](O[C@@H]2[C@@H](O)[C@H](OC3OC(CN)=CCC3N)[C@@H](N)C[C@H]2N)OC[C@]1(C)O` (stereo not given in full), 5.56% [at 26.2 µM].
As to `CC[C@H](C)CCCCC(=O)N[C@@H](CCN)C(=O)N[C@H](C(=O)N[C@@H](CCN)C(=O)N[C@H]1CCNC(=O)[C@H]([C@@H](C)O)NC(=O)[C@H](CCN)NC(=O)[C@H](CCN)NC(=O)[C@H](CC(C)C)NC(=O)[C@@H](CC(C)C)NC(=O)[C@H](CCN)NC1=O)[C@@H](C)O` (X2-[Dab]T[Dab][Dab][Dab][dL]L[Dab][Dab]T; lactam 4-C), the “activation” value was -8.69%.
Regarding `CN(C(=O)CO)c1c(I)c(C(=O)NCC(O)CO)c(I)c(C(=O)NCC(O)CO)c1I` (stereo not given), the “activation” value was -5%.
With `O=C(O)c1ccc(OCCn2ccnc2)cc1`, the “activation” value is -5.87%.
